# ± gives the standard deviation of the averaged measurements.
# Key:
# Experiment in all cases: promoter activity interaction Z-score (Lux/OD deviation from empty-vector control); higher = stronger promoter induction by the compound
# [1] = system: E. coli BW25113 acrABp lux reporter
# Procedure, shortened: (§1)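 OD600 and luminescence of E. coli BW25113 reporter cultures (40 µl LB Lennox, 384-well plates, 37°C) were measured every 30 min for 12 h. Integration ran over 0–8 h for wild type or 1–9 h for deletion strains, and wells with growth below 10% of the median were dropped. The score is the Z-transformed residual of growth-normalised luminescence fitted against a control.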
# [2] = system: E. coli BW25113 micFp lux reporter
# Procedure, shortened: as §1
# [3] = system: E. coli BW25113 ompFp lux reporter
# Procedure, shortened: as §1
# [4] = system: E. coli BW25113 robp lux reporter
# Procedure, shortened: as §1
# [5] = system: E. coli BW25113 soxSp lux reporter
# Procedure, shortened: as §1
# [6] = system: E. coli BW25113 tolCp lux reporter
# Procedure, shortened: as §1
# [7] = 0.29 µg/ml, genetic background: wild type
# [8] = 0.29 µg/ml, genetic background: ΔmarA
# [9] = 0.29 µg/ml, genetic background: Δrob
# [10] = 0.29 µg/ml, genetic background: ΔsoxS
# [11] = 0.58 µg/ml, genetic background: wild type
# [12] = 0.58 µg/ml, genetic background: ΔmarA
# [13] = 0.58 µg/ml, genetic background: Δrob
# [14] = 0.58 µg/ml, genetic background: ΔsoxS
# [15] = 1.2 µg/ml, genetic background: wild type
# [16] = 1.2 µg/ml, genetic background: ΔmarA
# [17] = 1.2 µg/ml, genetic background: Δrob
# [18] = 1.2 µg/ml, genetic background: ΔsoxS
# [19] = 2.3 µg/ml, genetic background: wild type
# [20] = 2.3 µg/ml, genetic background: ΔmarA
# [21] = 2.3 µg/ml, genetic background: Δrob
# [22] = 2.3 µg/ml, genetic background: ΔsoxS
smiles,measurement,setting,value
COc1cccc2c1C(=O)c1c(O)c3c(c(O)c1C2=O)C[C@@](O)(C(=O)CO)C[C@@H]3O[C@H]1C[C@H](N)[C@H](O)[C@H](C)O1 [Doxorubicin],promoter activity interaction Z-score,[1]; [7],0.264 ± 0.31
same,promoter activity interaction Z-score,[1]; [8],-0.773 ± 0.32
same,promoter activity interaction Z-score,[1]; [9],-0.101 ± 0.29
same,promoter activity interaction Z-score,[1]; [10],-0.227 ± 0.054
same,promoter activity interaction Z-score,[1]; [11],-0.00519 ± 0.22
same,promoter activity interaction Z-score,[1]; [12],-0.484 ± 0.49
same,promoter activity interaction Z-score,[1]; [13],0.115 ± 0.14
same,promoter activity interaction Z-score,[1]; [14],0.371 ± 0.49
same,promoter activity interaction Z-score,[1]; [15],0.261 ± 0.022
same,promoter activity interaction Z-score,[1]; [16],-0.464 ± 0.4
same,promoter activity interaction Z-score,[1]; [17],-0.135 ± 0.15
same,promoter activity interaction Z-score,[1]; [18],0.0497 ± 0.23
same,promoter activity interaction Z-score,[1]; [19],0.546 ± 0.062
same,promoter activity interaction Z-score,[1]; [20],-0.437 ± 0.036
same,promoter activity interaction Z-score,[1]; [21],6.35e-05 ± 0.4
same,promoter activity interaction Z-score,[1]; [22],0.827 ± 0.68
same,promoter activity interaction Z-score,[2]; [7],0.258 ± 0.51
same,promoter activity interaction Z-score,[2]; [8],0.00982 ± 0.04
same,promoter activity interaction Z-score,[2]; [9],-0.233 ± 0.1
same,promoter activity interaction Z-score,[2]; [10],-0.236 ± 0.048
same,promoter activity interaction Z-score,[2]; [11],-0.041 ± 0.36
same,promoter activity interaction Z-score,[2]; [12],0.043 ± 0.035
same,promoter activity interaction Z-score,[2]; [13],-0.0843 ± 0.009
same,promoter activity interaction Z-score,[2]; [14],0.253 ± 0.04
same,promoter activity interaction Z-score,[2]; [15],-0.0305 ± 0.051
same,promoter activity interaction Z-score,[2]; [16],-0.0475 ± 0.075
same,promoter activity interaction Z-score,[2]; [17],-0.046 ± 0.01
same,promoter activity interaction Z-score,[2]; [18],-0.0734 ± 0.14
same,promoter activity interaction Z-score,[2]; [19],-0.114 ± 0.2
same,promoter activity interaction Z-score,[2]; [20],-0.105 ± 0.05
same,promoter activity interaction Z-score,[2]; [21],-0.179 ± 0.24
same,promoter activity interaction Z-score,[2]; [22],0.5393 ± 0.002
same,promoter activity interaction Z-score,[3]; [7],0.731 ± 0.14
same,promoter activity interaction Z-score,[3]; [8],0.137 ± 0.52
same,promoter activity interaction Z-score,[3]; [9],0.0129 ± 0.29
same,promoter activity interaction Z-score,[3]; [10],0.416 ± 0.18
same,promoter activity interaction Z-score,[3]; [11],0.4996 ± 0.0037
same,promoter activity interaction Z-score,[3]; [12],0.465 ± 0.3
same,promoter activity interaction Z-score,[3]; [13],0.853 ± 0.58
same,promoter activity interaction Z-score,[3]; [14],0.476 ± 0.015
same,promoter activity interaction Z-score,[3]; [15],0.149 ± 0.086
same,promoter activity interaction Z-score,[3]; [16],0.206 ± 0.067
same,promoter activity interaction Z-score,[3]; [17],0.0157 ± 0.25
same,promoter activity interaction Z-score,[3]; [18],0.0237 ± 0.37
same,promoter activity interaction Z-score,[3]; [19],0.745 ± 0.73
same,promoter activity interaction Z-score,[3]; [20],0.961 ± 0.018
same,promoter activity interaction Z-score,[3]; [21],0.674 ± 0.97
same,promoter activity interaction Z-score,[3]; [22],1.34 ± 0.69
same,promoter activity interaction Z-score,[4]; [7],1.18 ± 0.82
same,promoter activity interaction Z-score,[4]; [8],-0.24 ± 0.58
same,promoter activity interaction Z-score,[4]; [9],0.206 ± 0.23
same,promoter activity interaction Z-score,[4]; [10],0.239 ± 0.22
same,promoter activity interaction Z-score,[4]; [11],0.596 ± 0.27
same,promoter activity interaction Z-score,[4]; [12],0.16 ± 0.16
same,promoter activity interaction Z-score,[4]; [13],0.385 ± 0.43
same,promoter activity interaction Z-score,[4]; [14],0.541 ± 0.27
same,promoter activity interaction Z-score,[4]; [15],0.714 ± 0.13
same,promoter activity interaction Z-score,[4]; [16],-0.447 ± 0.99
same,promoter activity interaction Z-score,[4]; [17],0.329 ± 0.74
same,promoter activity interaction Z-score,[4]; [18],0.0896 ± 0.043
same,promoter activity interaction Z-score,[4]; [19],0.943 ± 0.18
same,promoter activity interaction Z-score,[4]; [20],0.445 ± 0.36
same,promoter activity interaction Z-score,[4]; [21],-0.208 ± 0.44
same,promoter activity interaction Z-score,[4]; [22],0.518 ± 0.087
same,promoter activity interaction Z-score,[5]; [7],0.269 ± 0.063
same,promoter activity interaction Z-score,[5]; [8],0.0336 ± 0.05
same,promoter activity interaction Z-score,[5]; [9],-0.322 ± 0.09
same,promoter activity interaction Z-score,[5]; [10],0.15 ± 0.14
same,promoter activity interaction Z-score,[5]; [11],0.223 ± 0.25
same,promoter activity interaction Z-score,[5]; [12],0.0456 ± 0.13
same,promoter activity interaction Z-score,[5]; [13],0.138 ± 0.19
same,promoter activity interaction Z-score,[5]; [14],0.329 ± 0.29
same,promoter activity interaction Z-score,[5]; [15],0.245 ± 0.26
same,promoter activity interaction Z-score,[5]; [16],-0.00668 ± 0.18
same,promoter activity interaction Z-score,[5]; [17],-0.0803 ± 0.088
same,promoter activity interaction Z-score,[5]; [18],-0.0415 ± 0.028
same,promoter activity interaction Z-score,[5]; [19],0.426 ± 0.46
same,promoter activity interaction Z-score,[5]; [20],0.0221 ± 0.059
same,promoter activity interaction Z-score,[5]; [21],-0.22 ± 0.18
same,promoter activity interaction Z-score,[5]; [22],0.285 ± 0.86
same,promoter activity interaction Z-score,[6]; [7],0.409 ± 0.23
same,promoter activity interaction Z-score,[6]; [8],0.025 ± 0.4
same,promoter activity interaction Z-score,[6]; [9],-1.33 ± 0.07
same,promoter activity interaction Z-score,[6]; [10],-0.509 ± 0.71
same,promoter activity interaction Z-score,[6]; [11],0.591 ± 0.37
same,promoter activity interaction Z-score,[6]; [12],0.129 ± 0.57
same,promoter activity interaction Z-score,[6]; [13],-0.418 ± 0.28
same,promoter activity interaction Z-score,[6]; [14],0.558 ± 0.63
same,promoter activity interaction Z-score,[6]; [15],0.186 ± 1.3
same,promoter activity interaction Z-score,[6]; [16],-0.979 ± 0.47
same,promoter activity interaction Z-score,[6]; [17],-0.8316 ± 0.0065
same,promoter activity interaction Z-score,[6]; [18],-0.712 ± 0.47
same,promoter activity interaction Z-score,[6]; [19],-0.527 ± 0.035
same,promoter activity interaction Z-score,[6]; [20],-0.261 ± 0.0072
same,promoter activity interaction Z-score,[6]; [21],-1.42 ± 0.035
same,promoter activity interaction Z-score,[6]; [22],0.704 ± 0.5

# Reference: the supplement of paper PMC12282887
